PubChem BioAssay (Tox21)
Results filed as inconclusive are left out. Where a call stands in place of a potency, no number is given. Activity calls are given as the source filed them. The call rests on the fitted dose curve; in most records, active means well fitted curve in the direction sought with a large enough effect in the repeat runs; inconclusive means weak or mixed curves; inactive means no such curve, though single readings can be large; an effect the other way counts as inactive or inconclusive.

How the values were obtained:
[1] = molecular target: Cytochrome P450 2C9 (Homo sapiens) (UniProt P11712); test: Cytochrome P450 Family 2 Subfamily C Member 9 (CYP2C9) small molecule antagonists: luciferase reporter qHTS assay (AID 1671198)
Chain of Cytochrome P450 2C9 (Homo sapiens) (P11712 whole entry, looked up): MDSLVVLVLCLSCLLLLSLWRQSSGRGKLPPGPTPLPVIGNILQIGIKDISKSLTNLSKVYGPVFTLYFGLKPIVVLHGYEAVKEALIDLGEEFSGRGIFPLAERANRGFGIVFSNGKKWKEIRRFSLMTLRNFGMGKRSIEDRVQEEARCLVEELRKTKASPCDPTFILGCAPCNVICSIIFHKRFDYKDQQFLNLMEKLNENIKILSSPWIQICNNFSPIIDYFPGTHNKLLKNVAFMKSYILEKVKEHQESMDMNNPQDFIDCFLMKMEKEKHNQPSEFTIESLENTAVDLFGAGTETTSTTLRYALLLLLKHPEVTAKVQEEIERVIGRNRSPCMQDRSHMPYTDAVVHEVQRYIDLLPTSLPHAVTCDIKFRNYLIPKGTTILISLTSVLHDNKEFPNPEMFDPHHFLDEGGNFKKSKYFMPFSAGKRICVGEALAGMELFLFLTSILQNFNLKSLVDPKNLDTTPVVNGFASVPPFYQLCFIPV
Procedure, shortened: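 CYP2C9 activity was measured with a P450-Glo proluciferin substrate. Enzyme–substrate mix was held with compound for 10 min at room temperature, then NADPH regeneration solution was added for 1 h at 37C. Luciferin product was read as luminescence.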

[2] = molecular target: Cytochrome P450 1A2 (Homo sapiens) (UniProt P05177); test: Cytochrome P450 Family 1 Subfamily A Member 2 (CYP1A2) small molecule antagonists: luciferase reporter qHTS assay (AID 1671199)
Chain of Cytochrome P450 1A2 (Homo sapiens) (P05177 whole entry, looked up): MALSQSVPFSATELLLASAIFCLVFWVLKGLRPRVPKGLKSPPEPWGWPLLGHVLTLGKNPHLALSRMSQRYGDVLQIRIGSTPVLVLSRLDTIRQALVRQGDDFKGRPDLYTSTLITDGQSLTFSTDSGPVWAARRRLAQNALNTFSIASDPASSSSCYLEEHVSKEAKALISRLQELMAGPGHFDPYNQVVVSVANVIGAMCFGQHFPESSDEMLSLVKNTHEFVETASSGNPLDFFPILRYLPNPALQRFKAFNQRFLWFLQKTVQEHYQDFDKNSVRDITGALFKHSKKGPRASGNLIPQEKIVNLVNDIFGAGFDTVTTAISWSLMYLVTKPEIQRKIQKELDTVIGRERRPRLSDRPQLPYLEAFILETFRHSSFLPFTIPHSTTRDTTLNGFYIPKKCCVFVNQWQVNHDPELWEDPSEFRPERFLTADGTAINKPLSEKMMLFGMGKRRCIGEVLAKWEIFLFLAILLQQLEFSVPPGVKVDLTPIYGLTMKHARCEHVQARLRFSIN
Procedure, shortened: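 Compounds were incubated with CYP1A2 and a luminogenic proluciferin substrate for 10 min at room temperature before the reaction was started with NADPH regeneration solution. After 1 h, detection reagent was added and light output, proportional to CYP activity, was recorded.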

[3] = molecular target: Voltage-gated inwardly rectifying potassium channel KCNH2 (Homo sapiens) (UniProt Q12809); test: Human Ether-a-go-go-Related Gene (hERG) channel small molecule antagonists: fluorescence cell-based qHTS assay (AID 1671200)
Chain of Voltage-gated inwardly rectifying potassium channel KCNH2 (Homo sapiens) (Q12809 whole entry, looked up): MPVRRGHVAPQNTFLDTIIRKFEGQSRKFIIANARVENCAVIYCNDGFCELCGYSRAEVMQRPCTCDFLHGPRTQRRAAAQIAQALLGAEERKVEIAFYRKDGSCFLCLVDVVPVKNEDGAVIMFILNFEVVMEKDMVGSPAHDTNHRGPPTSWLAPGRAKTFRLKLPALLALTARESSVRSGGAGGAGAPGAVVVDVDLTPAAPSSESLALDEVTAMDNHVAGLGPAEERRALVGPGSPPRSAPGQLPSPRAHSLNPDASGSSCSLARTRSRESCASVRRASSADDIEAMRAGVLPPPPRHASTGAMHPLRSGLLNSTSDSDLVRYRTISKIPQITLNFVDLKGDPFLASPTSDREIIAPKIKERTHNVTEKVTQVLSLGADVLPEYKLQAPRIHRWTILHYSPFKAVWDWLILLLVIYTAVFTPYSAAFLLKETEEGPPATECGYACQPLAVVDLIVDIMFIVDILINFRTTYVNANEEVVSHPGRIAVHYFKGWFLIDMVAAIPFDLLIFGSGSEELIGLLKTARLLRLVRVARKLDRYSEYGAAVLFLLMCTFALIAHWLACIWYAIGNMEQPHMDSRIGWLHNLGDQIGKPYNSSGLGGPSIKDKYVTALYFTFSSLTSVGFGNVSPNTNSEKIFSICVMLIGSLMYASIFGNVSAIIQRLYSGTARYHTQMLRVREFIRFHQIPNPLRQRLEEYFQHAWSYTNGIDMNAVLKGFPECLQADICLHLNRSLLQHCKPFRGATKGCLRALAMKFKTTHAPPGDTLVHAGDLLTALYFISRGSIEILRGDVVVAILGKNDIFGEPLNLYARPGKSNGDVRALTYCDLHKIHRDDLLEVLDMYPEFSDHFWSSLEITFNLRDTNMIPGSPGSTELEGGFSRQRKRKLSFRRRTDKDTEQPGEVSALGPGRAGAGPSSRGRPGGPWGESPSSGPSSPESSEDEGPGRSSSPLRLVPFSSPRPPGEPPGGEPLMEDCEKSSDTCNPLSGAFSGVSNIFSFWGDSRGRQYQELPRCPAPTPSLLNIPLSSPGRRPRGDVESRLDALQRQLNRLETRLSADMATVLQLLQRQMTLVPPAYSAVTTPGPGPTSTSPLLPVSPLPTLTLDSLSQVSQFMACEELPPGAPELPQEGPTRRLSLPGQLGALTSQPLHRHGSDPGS
Procedure, shortened: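 Kinetic two-minute fluorescence traces, sampled at 1 s, were collected following thallium stimulus of U2OS cells (1000 per well) that had been cultured overnight at 37 C and loaded with FluxOR II.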

[4] = molecular target: Cytochrome P450 3A4 (Homo sapiens) (UniProt P08684); test: Cytochrome P450 Family 3 Subfamily A Member 4 (CYP3A4) small molecule antagonists: luciferase reporter qHTS assay (AID 1671201)
Chain of Cytochrome P450 3A4 (Homo sapiens) (P08684 whole entry, looked up): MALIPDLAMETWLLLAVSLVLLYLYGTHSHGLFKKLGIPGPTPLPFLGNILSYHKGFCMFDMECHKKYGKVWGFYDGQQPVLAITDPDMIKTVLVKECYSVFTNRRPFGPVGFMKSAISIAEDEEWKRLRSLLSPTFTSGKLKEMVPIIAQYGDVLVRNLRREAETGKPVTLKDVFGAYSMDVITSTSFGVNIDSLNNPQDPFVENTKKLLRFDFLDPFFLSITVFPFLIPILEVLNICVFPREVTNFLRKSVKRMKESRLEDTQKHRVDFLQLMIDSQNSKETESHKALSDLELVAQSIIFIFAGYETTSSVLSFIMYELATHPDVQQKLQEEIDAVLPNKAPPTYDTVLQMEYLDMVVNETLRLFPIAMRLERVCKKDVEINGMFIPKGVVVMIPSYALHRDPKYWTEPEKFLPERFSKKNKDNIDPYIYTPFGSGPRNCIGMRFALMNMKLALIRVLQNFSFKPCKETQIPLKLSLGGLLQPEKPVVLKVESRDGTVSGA
Procedure, shortened: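 Proluciferin-to-luciferin conversion by CYP3A4, NADPH-regenerated, 1 h RT; luminescence read as RLU. Ketoconazole as control.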
Further: nearly all actives have a fitted effect of over 50% in size.
Potency means the concentration at half of the fitted maximal effect.

SMILES | Potency [1] | Potency [2] | Potency [3] | Potency [4]
O=C(O)c1c(O)c(-c2ccccc2)nc2ccccc12 | 30.9 µM (active) | 17.4 µM (active) | inactive | inactive
CCCCCCOC(=O)C(C)C | inactive |  | inactive | inactive
CC[C@H](NC(=O)c1cc(F)ccc1NS(=O)(=O)c1cccc2cccnc12)c1ccccc1 | 9.49 µM (active) | inactive | inactive | 1.5 µM (active)
CCCCCCCCCCCC[N+](C)(C)CC(=O)[O-] |  | 35.6 µM (active) | inactive | inactive
c1ccc(COCc2ccccc2)cc1 |  | inactive | inactive | inactive
Nc1c(I)cc(I)c(C(=O)N(CCC(=O)O)c2ccccc2)c1I |  | inactive | inactive | inactive
CCC(C)(O)CCC=C(C)C (stereo not given) |  | inactive | inactive | inactive
CC(=N\O)/C(C)=N/O | inactive | 35.6 µM (active) | inactive | inactive
COCCOC |  |  | inactive | 
O=C(O)Cc1ccc(-c2ccccc2)cc1 |  | inactive | inactive | inactive
Cc1cc(C(=C2C=CC(=Nc3ccc(S(=O)(=O)O)cc3S(=O)(=O)O)C=C2)c2ccc(Nc3ccc(S(=O)(=O)O)cc3)cc2)ccc1N |  | inactive | inactive | inactive
C/C(=N/NC(=O)c1ccncc1)C(=O)O | inactive | inactive | inactive | inactive
CN1CCCN=C1/C=C/c1cccs1 |  |  | inactive | 
Cn1c(=O)c2c(ncn2CC(=O)O)n(C)c1=O |  | inactive | inactive | inactive
COC(=O)[C@@H]1CC2=CC(=O)CC[C@]2(C)[C@@]23O[C@@H]2C[C@@]2(C)[C@@H](CC[C@@]24CCC(=O)O4)[C@H]13 | inactive | inactive | inactive | inactive
CC(=O)Nc1ccccc1C | inactive | inactive | inactive | inactive
CCCCOC(=O)CCS | 63.3 µM (active) |  | inactive | inactive
O=C(N/N=C/c1ccc([N+](=O)[O-])o1)c1ccc(O)cc1 |  |  |  | inactive
CC1(C)C2=CCCC(C)(C)[C@]23CC[C@H]1C3 | 79.6 µM (active) |  | inactive | 35.6 µM (active)

SMILES | Potency [1] | Potency [2] | Potency [3] | Potency [4]
CCN(CC)CCNC(=O)c1ccc(NC(C)=O)cc1 |  | inactive |  | inactive
CC(=O)[C@H]1CC[C@H]2[C@@H]3C[C@H](C)C4=CC(=O)CC[C@]4(C)[C@H]3[C@@H](O)C[C@]12C | 1.23 µM (active) | inactive | inactive | 
C=CC(C)=CCC=C(C)C | 63.3 µM (active) |  | inactive | 28.3 µM (active)
CCCc1c(OCCCOc2ccc(OCC(=O)O)cc2)ccc(C(C)=O)c1O | 8.94 µM (active) |  | inactive | inactive
CCc1nn(CCCN2CCN(c3cccc(Cl)c3)CC2)c(=O)n1CCOc1ccccc1 |  | inactive | 1.51 µM (active) | 
CC(C)(C)C(=O)O | inactive |  | inactive | inactive
NC(=O)Nc1ccc(Cl)c(Cl)c1 |  | 8.91 µM (active) | inactive | inactive
O=C(OCCOCCO)c1ccccc1Nc1cccc(C(F)(F)F)c1 | 17.4 µM (active) | 12.3 µM (active) |  | 
CC[C@@H]([C@H](C)O)n1ncn(-c2ccc(N3CCN(c4ccc(OC[C@@H]5CO[C@@](Cn6cncn6)(c6ccc(F)cc6F)C5)cc4)CC3)cc2)c1=O |  | inactive |  | 
COC(=O)Nc1nc2ccc(C(=O)c3cccs3)cc2[nH]1 |  | 12.9 µM (active) | inactive | inactive
CC(COc1ccc(C(C)(C)C)cc1)OS(=O)OCCCl (stereo not given) | inactive | inactive | inactive | inactive
CN(C(=O)C(Cl)Cl)c1ccc(OC(=O)c2ccco2)cc1 | 15.5 µM (active) | inactive | inactive | inactive
NC(=O)Cn1c(=O)cc(CCN2CCN(c3nccc4sccc34)CC2)c2ccc(F)cc21 | 63.3 µM (active) | inactive | inactive | 5.64 µM (active)
C=CCOC(=O)/C=C\C(=O)OCC=C |  | 28.8 µM (active) | inactive | 
C[C@@H]1C[C@H]2[C@@H]3CCC4=CC(=O)C=C[C@]4(C)[C@@]3(F)[C@@H](O)C[C@]2(C)[C@@]1(O)C(=O)CO |  |  | inactive | 
CCNC(=O)N1CCN(CCCC(c2ccc(F)cc2)c2ccc(F)cc2)CC1 |  | inactive | 0.107 µM (active) | inactive
CC1=C(C=O)C(C)(C)CCC1 |  | inactive | inactive | 
CCCCN(CCCC)CCCOC(=O)c1ccc(N)cc1 |  | inactive | 9.52 µM (active) | inactive
